Substitutions are numbered along the chain they refer to.

Assay in all cases: PBM; 200 nM protein, PBS
Common to all, as to conditions: dsDNA, one strand shown

Test [1] addresses HOXA7 (Homo sapiens, UniProt P31268 116-202).
In test [2] the target is T1, NKX2-6 (Homo sapiens, UniProt A6NCS4 118-204).
T1 sequence: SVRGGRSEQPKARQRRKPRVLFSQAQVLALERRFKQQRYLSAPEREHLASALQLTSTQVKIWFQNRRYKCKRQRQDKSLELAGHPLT

For test [3], the target named is T2, NKX2-6 (Homo sapiens, UniProt A6NCS4 118-204, F151L).
T2 sequence: T1 sequence with F34L

Test [4] deals with HOXA7 (Homo sapiens, UniProt P31268 116-202, W177C).
Test [5] deals with HOXA2 (Homo sapiens, UniProt O43364 129-215, R185T).
In test [6] the target is HOXA2 (Homo sapiens, UniProt O43364 129-215, R185K).
In test [7] the target is HOXA2 (Homo sapiens, UniProt O43364 129-215, Y150S).
For test [8], the target named is HOXA2 (Homo sapiens, UniProt O43364 129-215).
Test [9] deals with ALX4 (Homo sapiens, UniProt Q9H161 200-286).
The target of test [10] is ALX4 (Homo sapiens, UniProt Q9H161 200-286, Q225E).
Test [11] has as its target VAX1 (Homo sapiens, UniProt Q5SQQ9 86-172).
Test [12] deals with VAX1 (Homo sapiens, UniProt Q5SQQ9 86-172, T142I).
For test [13], the target named is VAX1 (Homo sapiens, UniProt Q5SQQ9 86-172, K157R).
The target in test [14] is ALX1 (Homo sapiens, UniProt Q15699 118-204, L144V).
Test [15] has as its target ALX1 (Homo sapiens, UniProt Q15699 118-204, L144R).
Test [16] addresses ALX1 (Homo sapiens, UniProt Q15699 118-204).
For test [17], the target named is T3, PAX4 (Homo sapiens, UniProt O43316 9-242, R200K).
T3 sequence: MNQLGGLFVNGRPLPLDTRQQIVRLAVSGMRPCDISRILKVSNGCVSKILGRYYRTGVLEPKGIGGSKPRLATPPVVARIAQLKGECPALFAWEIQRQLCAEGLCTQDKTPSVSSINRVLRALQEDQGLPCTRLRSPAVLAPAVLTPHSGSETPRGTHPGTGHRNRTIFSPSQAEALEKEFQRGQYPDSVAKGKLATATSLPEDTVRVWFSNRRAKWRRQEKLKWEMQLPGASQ

The target of test [18] is T4, PAX4 (Homo sapiens, UniProt O43316 9-242).
T4 sequence: T3 sequence with K192R

Test [19] has as its target T5, PAX4 (Homo sapiens, UniProt O43316 9-242, R200Q).
T5 sequence: T3 sequence with K192Q

Test [20] deals with T6, PAX4 (Homo sapiens, UniProt O43316 9-242, F177V).
T6 sequence: T3 sequence with F169V, K192R

For test [21], the target named is T7, PAX4 (Homo sapiens, UniProt O43316 9-242, F177Y).
T7 sequence: T3 sequence with F169Y, K192R

Test [22] addresses T8, PAX4 (Homo sapiens, UniProt O43316 9-242, R227W).
T8 sequence: T3 sequence with K192R, R219W

The target in test [23] is PROP1 (Homo sapiens, UniProt O75360 56-141).
For test [24], the target named is PROP1 (Homo sapiens, UniProt O75360 56-141, R99H).
The target of test [25] is PROP1 (Homo sapiens, UniProt O75360 56-141, F88S).
For test [26], the target named is HOXD13 (Homo sapiens, UniProt P35453 263-343, T313R).
For test [27], the target named is HOXD13 (Homo sapiens, UniProt P35453 263-343).
Test [28] has as its target HOXD13 (Homo sapiens, UniProt P35453 263-343, T313A).
For a further test, the target named is HOXC9 (Homo sapiens, UniProt P31274 178-260, R222W).
For test [29], the target named is MSX2 (Homo sapiens, UniProt P35548 130-214, R199I).
Test [30] concerns the target MSX2 (Homo sapiens, UniProt P35548 130-214).
The target in test [31] is MSX2 (Homo sapiens, UniProt P35548 130-214, F161Y).
MSX2 (Homo sapiens, UniProt P35548 130-214, F161Y), sequence (P35548 130-214 F161Y): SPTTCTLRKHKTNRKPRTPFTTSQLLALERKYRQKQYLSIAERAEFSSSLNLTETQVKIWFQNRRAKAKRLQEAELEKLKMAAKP

PROP1 (Homo sapiens, UniProt O75360 56-141, R99H), sequence (O75360 56-141 R99H): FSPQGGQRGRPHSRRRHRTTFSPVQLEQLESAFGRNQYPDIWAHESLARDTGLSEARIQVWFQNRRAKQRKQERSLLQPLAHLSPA
HOXA7 (Homo sapiens, UniProt P31268 116-202), sequence (P31268 116-202): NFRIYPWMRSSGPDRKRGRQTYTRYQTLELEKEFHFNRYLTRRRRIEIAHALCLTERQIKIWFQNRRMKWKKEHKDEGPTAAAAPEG
PROP1 (Homo sapiens, UniProt O75360 56-141), sequence (O75360 56-141): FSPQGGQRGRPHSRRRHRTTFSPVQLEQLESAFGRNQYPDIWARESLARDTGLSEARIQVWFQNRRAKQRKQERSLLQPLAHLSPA
HOXA7 (Homo sapiens, UniProt P31268 116-202, W177C), sequence (P31268 116-202 W177C): as the sequence (P31268 116-202) above, with W62C counted along it
PROP1 (Homo sapiens, UniProt O75360 56-141, F88S), sequence (O75360 56-141 F88S): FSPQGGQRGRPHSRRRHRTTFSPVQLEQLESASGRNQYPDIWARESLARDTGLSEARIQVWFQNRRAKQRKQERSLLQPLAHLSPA
ALX4 (Homo sapiens, UniProt Q9H161 200-286), sequence (Q9H161 200-286): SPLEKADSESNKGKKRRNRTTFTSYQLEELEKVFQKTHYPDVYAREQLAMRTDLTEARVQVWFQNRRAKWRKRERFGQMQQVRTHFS
ALX4 (Homo sapiens, UniProt Q9H161 200-286, Q225E), sequence (Q9H161 200-286 Q225E): as the sequence (Q9H161 200-286) above, with Q26E counted along it
HOXD13 (Homo sapiens, UniProt P35453 263-343, T313R), sequence (P35453 263-343 T313R): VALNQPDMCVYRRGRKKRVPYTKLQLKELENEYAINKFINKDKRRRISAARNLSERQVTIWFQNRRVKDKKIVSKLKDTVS
ALX1 (Homo sapiens, UniProt Q15699 118-204, L144V), sequence (Q15699 118-204 L144V): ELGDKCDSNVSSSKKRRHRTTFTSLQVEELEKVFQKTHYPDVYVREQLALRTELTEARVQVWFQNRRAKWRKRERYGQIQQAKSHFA
VAX1 (Homo sapiens, UniProt Q5SQQ9 86-172, T142I), sequence (Q5SQQ9 86-172 T142I): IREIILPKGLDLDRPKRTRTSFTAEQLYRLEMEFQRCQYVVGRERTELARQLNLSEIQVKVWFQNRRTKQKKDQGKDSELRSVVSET
HOXA2 (Homo sapiens, UniProt O43364 129-215, Y150S), sequence (O43364 129-215 Y150S): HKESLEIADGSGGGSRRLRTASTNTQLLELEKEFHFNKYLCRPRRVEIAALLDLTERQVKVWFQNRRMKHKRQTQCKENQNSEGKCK
HOXC9, sequence (P31274 178-260 R222W): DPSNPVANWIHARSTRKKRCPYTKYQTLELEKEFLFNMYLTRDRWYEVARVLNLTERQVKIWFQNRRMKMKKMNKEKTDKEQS
HOXA2 (Homo sapiens, UniProt O43364 129-215, R185K), sequence (O43364 129-215 R185K): as the sequence (O43364 129-215 Y150S) above, with S22Y, R57K counted along it
ALX1 (Homo sapiens, UniProt Q15699 118-204, L144R), sequence (Q15699 118-204 L144R): as the sequence (Q15699 118-204 L144V) above, with V27R counted along it
HOXA2 (Homo sapiens, UniProt O43364 129-215), sequence (O43364 129-215): as the sequence (O43364 129-215 Y150S) above, with S22Y counted along it
MSX2 (Homo sapiens, UniProt P35548 130-214), sequence (P35548 130-214): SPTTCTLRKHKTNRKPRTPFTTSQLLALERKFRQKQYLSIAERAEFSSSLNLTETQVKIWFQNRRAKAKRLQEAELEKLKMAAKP
ALX1 (Homo sapiens, UniProt Q15699 118-204), sequence (Q15699 118-204): as the sequence (Q15699 118-204 L144V) above, with V27L counted along it
HOXA2 (Homo sapiens, UniProt O43364 129-215, R185T), sequence (O43364 129-215 R185T): as the sequence (O43364 129-215 Y150S) above, with S22Y, R57T counted along it
VAX1 (Homo sapiens, UniProt Q5SQQ9 86-172), sequence (Q5SQQ9 86-172): as the sequence (Q5SQQ9 86-172 T142I) above, with I57T counted along it
HOXD13 (Homo sapiens, UniProt P35453 263-343, T313A), sequence (P35453 263-343 T313A): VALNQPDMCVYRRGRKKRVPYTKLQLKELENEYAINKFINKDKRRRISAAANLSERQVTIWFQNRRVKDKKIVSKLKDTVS
MSX2 (Homo sapiens, UniProt P35548 130-214, R199I), sequence (P35548 130-214 R199I): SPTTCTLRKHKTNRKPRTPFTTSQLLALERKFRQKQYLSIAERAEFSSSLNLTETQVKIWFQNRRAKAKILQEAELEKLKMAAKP
HOXD13 (Homo sapiens, UniProt P35453 263-343), sequence (P35453 263-343): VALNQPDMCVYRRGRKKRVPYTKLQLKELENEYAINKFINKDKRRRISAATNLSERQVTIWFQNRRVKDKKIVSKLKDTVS
VAX1 (Homo sapiens, UniProt Q5SQQ9 86-172, K157R), sequence (Q5SQQ9 86-172 K157R): as the sequence (Q5SQQ9 86-172 T142I) above, with I57T, K72R counted along it

With CCGGGGGC, the binding signal in the test with HOXA7 [1] was 8.67 upbm affinity estimate (log intensity, higher = more binding, comparable within an allelic series); with NKX2-6 [2], 9.19 upbm affinity estimate (log intensity, higher = more binding, comparable within an allelic series); with NKX2-6 [3], 8.93 upbm affinity estimate (log intensity, higher = more binding, comparable within an allelic series); with HOXA7 [4] it was 8.26 upbm affinity estimate (log intensity, higher = more binding, comparable within an allelic series).
For the sequence GACGCTGC, the binding signal was 8.24 upbm affinity estimate (log intensity, higher = more binding, comparable within an allelic series) with HOXA7 [1]; 6.99 upbm affinity estimate (log intensity, higher = more binding, comparable within an allelic series) with HOXA2 [5]; 10.4 upbm affinity estimate (log intensity, higher = more binding, comparable within an allelic series) with HOXA2 [6]; 10.4 upbm affinity estimate (log intensity, higher = more binding, comparable within an allelic series) in the test with HOXA2 [7]; 8.35 upbm affinity estimate (log intensity, higher = more binding, comparable within an allelic series) with HOXA7 [4]; 7.11 upbm affinity estimate (log intensity, higher = more binding, comparable within an allelic series) with HOXA2 [8].
ACCCAGCC: the binding signal was 8.44 upbm affinity estimate (log intensity, higher = more binding, comparable within an allelic series) in the test with HOXA7 [1]; 8.13 upbm affinity estimate (log intensity, higher = more binding, comparable within an allelic series) in the test with ALX4 [9]; 8.18 upbm affinity estimate (log intensity, higher = more binding, comparable within an allelic series) with ALX4 [10]; 7.07 upbm affinity estimate (log intensity, higher = more binding, comparable within an allelic series) in the test with VAX1 [11]; 7.26 upbm affinity estimate (log intensity, higher = more binding, comparable within an allelic series) with VAX1 [12]; 8.42 upbm affinity estimate (log intensity, higher = more binding, comparable within an allelic series) with HOXA7 [4]. The binding signal in the test with VAX1 [13] was 7 upbm affinity estimate (log intensity, higher = more binding, comparable within an allelic series).
For CCAAGCCA, the binding signal with HOXA7 [1] is 8.43 upbm affinity estimate (log intensity, higher = more binding, comparable within an allelic series); with ALX1 [14], 6.51 upbm affinity estimate (log intensity, higher = more binding, comparable within an allelic series); with ALX1 [15], 6.6 upbm affinity estimate (log intensity, higher = more binding, comparable within an allelic series); in the test with HOXA7 [4] it was 8.54 upbm affinity estimate (log intensity, higher = more binding, comparable within an allelic series); in the test with ALX1 [16] it was 6.46 upbm affinity estimate (log intensity, higher = more binding, comparable within an allelic series).
On to CAGCAACC, for which the binding signal in the test with HOXA7 [1] is 8.52 upbm affinity estimate (log intensity, higher = more binding, comparable within an allelic series); in the test with HOXA7 [4], 8.47 upbm affinity estimate (log intensity, higher = more binding, comparable within an allelic series).
For AGGCAGGC, the binding signal with HOXA7 [1] is 8.15 upbm affinity estimate (log intensity, higher = more binding, comparable within an allelic series); with PAX4 [17], 9.23 upbm affinity estimate (log intensity, higher = more binding, comparable within an allelic series); with PAX4 [18] it was 9.23 upbm affinity estimate (log intensity, higher = more binding, comparable within an allelic series); in the test with PAX4 [19], 9.37 upbm affinity estimate (log intensity, higher = more binding, comparable within an allelic series); with PAX4 [20] it was 9.22 upbm affinity estimate (log intensity, higher = more binding, comparable within an allelic series); in the test with PAX4 [21] it was 9.34 upbm affinity estimate (log intensity, higher = more binding, comparable within an allelic series). The binding signal with PAX4 [22] is 9.36 upbm affinity estimate (log intensity, higher = more binding, comparable within an allelic series); with HOXA7 [4], 8.3 upbm affinity estimate (log intensity, higher = more binding, comparable within an allelic series).
On to AAATTGCC, for which the binding signal is 10.3 upbm affinity estimate (log intensity, higher = more binding, comparable within an allelic series) with HOXA7 [1] and 8.7 upbm affinity estimate (log intensity, higher = more binding, comparable within an allelic series) with HOXA7 [4].
Regarding GATTACAC, the binding signal is 9.6 upbm affinity estimate (log intensity, higher = more binding, comparable within an allelic series) in the test with HOXA7 [1]; 10.9 upbm affinity estimate (log intensity, higher = more binding, comparable within an allelic series) with PAX4 [17]; 11.2 upbm affinity estimate (log intensity, higher = more binding, comparable within an allelic series) with PAX4 [18]; 11 upbm affinity estimate (log intensity, higher = more binding, comparable within an allelic series) in the test with PAX4 [19]; 10.3 upbm affinity estimate (log intensity, higher = more binding, comparable within an allelic series) with PAX4 [20]; 8.73 upbm affinity estimate (log intensity, higher = more binding, comparable within an allelic series) with HOXA7 [4].
With AGCTTTCC, the binding signal in the test with HOXA7 [1] is 8.42 upbm affinity estimate (log intensity, higher = more binding, comparable within an allelic series); with PROP1 [23], 6.7 upbm affinity estimate (log intensity, higher = more binding, comparable within an allelic series); with PROP1 [24] it was 6.84 upbm affinity estimate (log intensity, higher = more binding, comparable within an allelic series); in the test with PROP1 [25] it was 7.01 upbm affinity estimate (log intensity, higher = more binding, comparable within an allelic series); with HOXA7 [4] it was 8.43 upbm affinity estimate (log intensity, higher = more binding, comparable within an allelic series).
Consider CAGTGCGG, for which the binding signal was 8.54 upbm affinity estimate (log intensity, higher = more binding, comparable within an allelic series) in the test with HOXA7 [1]; 6.84 upbm affinity estimate (log intensity, higher = more binding, comparable within an allelic series) in the test with PROP1 [23]; 6.82 upbm affinity estimate (log intensity, higher = more binding, comparable within an allelic series) with PROP1 [24]; 6.73 upbm affinity estimate (log intensity, higher = more binding, comparable within an allelic series) with PROP1 [25]; 8.37 upbm affinity estimate (log intensity, higher = more binding, comparable within an allelic series) with HOXA7 [4].
For the sequence GACAGCGA, the binding signal with HOXA7 [1] is 8.31 upbm affinity estimate (log intensity, higher = more binding, comparable within an allelic series); with HOXA7 [4], 8.41 upbm affinity estimate (log intensity, higher = more binding, comparable within an allelic series).
Take CGTTGCTC: the binding signal was 8.49 upbm affinity estimate (log intensity, higher = more binding, comparable within an allelic series) with HOXA7 [1]; 9.58 upbm affinity estimate (log intensity, higher = more binding, comparable within an allelic series) with PAX4 [17]; 9.38 upbm affinity estimate (log intensity, higher = more binding, comparable within an allelic series) with PAX4 [18]; 9.57 upbm affinity estimate (log intensity, higher = more binding, comparable within an allelic series) in the test with PAX4 [19]; 9.52 upbm affinity estimate (log intensity, higher = more binding, comparable within an allelic series) with PAX4 [20]; 9.55 upbm affinity estimate (log intensity, higher = more binding, comparable within an allelic series) in the test with PAX4 [21]. The binding signal is 9.55 upbm affinity estimate (log intensity, higher = more binding, comparable within an allelic series) with PAX4 [22] and 8.47 upbm affinity estimate (log intensity, higher = more binding, comparable within an allelic series) with HOXA7 [4].
On to GAATATAA, for which the binding signal with HOXA7 [1] is 9.85 upbm affinity estimate (log intensity, higher = more binding, comparable within an allelic series); in the test with ALX4 [9], 10.8 upbm affinity estimate (log intensity, higher = more binding, comparable within an allelic series); with ALX4 [10] it was 9.99 upbm affinity estimate (log intensity, higher = more binding, comparable within an allelic series); in the test with HOXA7 [4], 8.92 upbm affinity estimate (log intensity, higher = more binding, comparable within an allelic series).
As to CGTTTATC, the binding signal with HOXA7 [1] is 9.65 upbm affinity estimate (log intensity, higher = more binding, comparable within an allelic series); with PROP1 [23] it was 8.39 upbm affinity estimate (log intensity, higher = more binding, comparable within an allelic series); with PROP1 [24], 7.9 upbm affinity estimate (log intensity, higher = more binding, comparable within an allelic series); with PROP1 [25], 7.41 upbm affinity estimate (log intensity, higher = more binding, comparable within an allelic series); with HOXA7 [4], 8.89 upbm affinity estimate (log intensity, higher = more binding, comparable within an allelic series).
Turning to TATAAAAA, the binding signal was 9.87 upbm affinity estimate (log intensity, higher = more binding, comparable within an allelic series) with HOXA7 [1]; 10.9 upbm affinity estimate (log intensity, higher = more binding, comparable within an allelic series) in the test with HOXD13 [26]; 11.8 upbm affinity estimate (log intensity, higher = more binding, comparable within an allelic series) with HOXD13 [27]; 11.6 upbm affinity estimate (log intensity, higher = more binding, comparable within an allelic series) with HOXD13 [28]; 11.1 upbm affinity estimate (log intensity, higher = more binding, comparable within an allelic series) with HOXC9; 8.84 upbm affinity estimate (log intensity, higher = more binding, comparable within an allelic series) in the test with HOXA7 [4].
CGGTGTCC: the binding signal is 8.41 upbm affinity estimate (log intensity, higher = more binding, comparable within an allelic series) with HOXA7 [1]; 9.36 upbm affinity estimate (log intensity, higher = more binding, comparable within an allelic series) with MSX2 [29]; 9.29 upbm affinity estimate (log intensity, higher = more binding, comparable within an allelic series) in the test with MSX2 [30]; 9.3 upbm affinity estimate (log intensity, higher = more binding, comparable within an allelic series) with MSX2 [31]; 8.4 upbm affinity estimate (log intensity, higher = more binding, comparable within an allelic series) in the test with HOXA7 [4].

Values taken from PMC11006913.
